Bioassay records from PubChem.
Rows were chosen to be rich in hits. Some 4.7% of all compounds tested hit in one or more screens of this group.
ADAM17 inh = inhibitors of human ADAM17 | P78536 | recombinant ADAM17, EDANS/DABCYL FRET peptide cleavage | hit rate 0.83% among 370,000 | inhibition, % at 6.95 µM | AID 720648;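 active = inhibition above the mean of compounds lying between control limits plus 3 SD, set per campaign, cut at about 8.5% in these data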;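 also: 0% = DMSO-only wells as the low control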
ADAM10 inh = inhibitors of human ADAM10; AID 720582; hit rate 0.62% among 370,000; recombinant ADAM10, EDANS/DABCYL FRET peptide cleavage, 3 h; O14672; inhibition, % at 7 µM;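 active = inhibition above a per-campaign cutoff equal to the mean of compounds falling between control-based bounds plus 3 SD, cut at about 20% in these data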;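 also: 0% = DMSO wells while the 100% control is not disclosed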
rCAG binder = r(CAG) repeat RNA binding | inhibition, % at 3 µM | TO-PRO-1 dye displacement fluorescence | hit rate 1.3% among 370,000 | AID 651821;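 active = inhibition above the plate cutoff, the mean of all test compounds on that plate plus 3 SD, cut at about 35% in these data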;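 also: 0% = DMSO alone and 100% = 100 µM mitoxantrone as full dye displacement; higher means more dye released from RNA so lower well fluorescence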
proKLK7 act = proKLK7 (human) activation, primary screen | P49862 | purified proKLK7, EDANS-DABCYL substrate fluorescence; 100% is mature enzyme control, 0% vehicle | activation, % at 7 µM | hit rate 0.9% among 370,000;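 active = activation above the mean of all tested compounds plus 3 SD, computed per campaign excluding outliers beyond control limits, cut at about 13% in these data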
Target sequence (P49862 whole entry, looked up): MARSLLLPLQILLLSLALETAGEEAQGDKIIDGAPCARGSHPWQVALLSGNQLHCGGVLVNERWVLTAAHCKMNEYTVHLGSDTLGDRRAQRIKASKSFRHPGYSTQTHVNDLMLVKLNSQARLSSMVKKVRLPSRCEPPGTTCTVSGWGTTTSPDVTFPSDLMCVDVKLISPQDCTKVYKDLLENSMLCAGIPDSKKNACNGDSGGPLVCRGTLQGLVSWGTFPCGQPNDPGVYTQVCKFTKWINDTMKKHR
Pemphigus Ab inh = blocks pemphigus antibody binding to human desmoglein-3 | hit rate 0.48% among 310,000 | DSG3-coupled beads, scFv-anti-DSG3-GFP binding, flow cytometry; hits give low values | P32926 | binding (percent of control), % at 10 µM;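 active = binding more than 3 SD below its plate's average and above zero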;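 also: hits lower antibody fragment binding to DSG3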
MPTP inh = permeability transition pore inhibition | isolated mouse mitochondria, Ca2+ swelling absorbance, 30 min | inhibition, % at 10 µM | hit rate 1.4% among 360,000;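 active = inhibition of 50% or more, scaled per plate between neutral and stimulator controls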;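 also: 0% = DMSO wells given calcium and 100% = 1 mM EGTA wells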
ADAM10 confirm = human ADAM10 inhibition, confirmation | shares compounds with ADAM10 inh | inhibition, % at 6.95 µM | ADAM10 QFRET peptide cleavage, EDANS fluorescence | hit rate 1% among 2,100;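 active = inhibition above about 20% chosen separately for each screening run, limit read from the data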;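 also: 0% = DMSO wells and 100% = marimastat wells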
ADAM17 counter = counter-screen for ADAM10 exosite inhibitors: inhibitors of human ADAM17; shares compounds with ADAM10 inh; ADAM17 QFRET peptide cleavage, EDANS fluorescence; inhibition, % at 6.95 µM; hit rate 0.5% among 2,100;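 active = mean triplicate inhibition above the solvent-only control wells' mean plus 3 SD, cut at about 12% in these data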;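 also: 0% = DMSO wells and 100% = marimastat wells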
Numbers without * were called inactive; ? = inconclusive; nt = not tested or not shown.

SMILES | ADAM17 inh | ADAM10 inh | rCAG binder | proKLK7 act | Pemphigus Ab inh | MPTP inh | ADAM10 confirm | ADAM17 counter
CCOc1ccc(N2C(=O)/C(=C/c3cc(OC)c(OC)c(OC)c3)N(CC(=O)OC)C2=S)cc1 | 7 | 20* | 6 | -1 | 95 | 0 | 1 | 1
CCCCN(C(=O)c1ccccc1Br)C(c1ccc(OC)cc1)c1nc2ccccc2[nH]1 (stereo not given) | 7 | 21* | 3 | 0 | nt | -1 | 3 | 1
CC(C)(C)c1ccc(C(=O)Nc2cc(Cl)c(Cl)cc2C(=O)O)cc1 | 2 | 20* | nt | nt | nt | nt | 3 | 0
O=C(C1CC1)N1N=C(c2cccc(Br)c2)CC1(O)C(F)(F)F (stereo not given) | -4 | 81* | -2 | 0 | 89 | 1 | -1 | 0
O=C(COc1ccc(-c2nnco2)cc1)Nc1c(F)cccc1F | 0 | 84* | 2 | 0 | 107 | 1 | -1 | 0
N#Cc1c(NC(=O)CCn2cnc3ccccc3c2=O)oc(-c2ccccc2)c1-c1ccccc1 | 7 | 20* | 19 | 1 | 98 | 1 | 16 | 6
COc1ccc([C@@H]2[C@@H]3C(=O)N(C(C)(C)C)C(=O)[C@@H]3[C@]3(Cc4ccccc4)C(=O)N(c4ccc(OC)cc4)C(=O)N23)cc1 | 2 | 23* | 5 | 0 | 99 | 0 | 1 | 0
O=C(COc1ccccc1)N1CCN(C(=O)c2cccs2)CC1 | -1 | 9 | 0 | 0 | 102 | -1 | nt | nt
Nc1ccc2c(c1)Nc1ccccc1CC2 | 4 | 24* | 7 | 0 | 108 | -3 | 0 | 1
CCOc1ccc(OCCC(=O)OCC(=O)Nc2ccc(C)c(S(=O)(=O)N3CCCCC3)c2)cc1 | 8 | 23* | 4 | 1 | 100 | -1 | 8 | 2
CC(C(=O)N1CCN(C(=O)c2ccco2)CC1)N1C(=O)NC2(CCCCC2C)C1=O (stereo not given) | -1 | -10 | 0 | 0 | 107 | 0 | nt | nt
Cc1cc(C)n2nc(SCc3ccccc3)nc2n1 | 4 | 22* | 0 | 0 | 110 | 0 | 0 | 0
CCn1nc(C)c(C(=O)Nc2cc(Oc3cc(C)cc(C)c3)cc([N+](=O)[O-])c2)c1C | 5 | 21* | 8 | 0 | 104 | 0 | 6 | 2
C[C@H]1C(c2ccccc2F)O[C@]2(C[C@H](O)c3ccccc3O2)C[C@@H]1O (stereo not given in full) | 4 | 4 | -2 | 0 | nt | nt | nt | nt
O=C(c1ccccc1O)N1N=C(C(F)(F)F)CC1(O)c1ccc([N+](=O)[O-])cc1 (stereo not given) | 6 | 27* | 12 | 0 | 116 | 1 | 1 | 0
Cc1cc(C)nc(/N=C(\N)Nc2ccc(OCc3ccccc3)cc2)n1 | -2 | -6 | 22 | 0 | 104 | 34 | nt | nt
COc1ccc(NC(=S)NCc2ccco2)cc1 | -2 | 0 | 0 | -1 | ? | 0 | nt | nt
Cc1cc(C)c(OCC(=O)Nc2cccc(NC(=O)c3ccco3)c2)c(Br)c1 | 8 | 21* | -1 | 0 | 100 | 6 | 6 | 2
C(=N\NC1=Nc2cccc3cccc1c23)/c1ccccc1 | -1 | -5 | 6 | 1 | 137 | 2 | nt | nt
COc1ccc(N2C(=O)c3ccccc3NC2c2cccnc2)cc1 (stereo not given) | -20 | -58 | -2 | 0 | 96 | 0 | nt | nt
CC(=O)c1ccccc1-c1csc2ncnc(Sc3nnnn3C)c12 | -6 | 76* | 4 | 0 | 102 | -1 | 1 | 0
COc1ccccc1NC(=O)CN1C(=O)NC2(CCCCCCC2)C1=O | 6 | 2 | -4 | 0 | 105 | -3 | nt | nt
O=C(Nc1ccc(Cl)cc1)c1nc[nH]c1C(=O)NCCCCNC(=O)c1[nH]cnc1C(=O)Nc1ccc(Cl)cc1 | -7 | 2 | 1 | 1 | 96 | 0 | nt | nt
O=C(Nc1cccc(C(F)(F)F)c1)c1csc(COCCO)n1 | -5 | -11 | 0 | -1 | nt | 0 | nt | nt
COc1ccc(-c2ccc(-c3noc(-c4cccc(OC)c4)n3)c(OC)n2)cc1 | -4 | 39* | 0 | 1 | nt | 7 | 73* | 42*
SMILES | ADAM17 inh | ADAM10 inh | rCAG binder | proKLK7 act | Pemphigus Ab inh | MPTP inh | ADAM10 confirm | ADAM17 counter
CCCOc1nc2c(c(=O)n(C)c(=O)n2C)n1C | -3 | 7 | 2 | 0 | 91 | -1 | nt | nt
Cc1cccc(Cn2cc(CN3CC(N(C)CCCOC(=O)c4cc5ccccc5o4)CS3(=O)=O)nn2)c1 (stereo not given) | 2 | 8 | 4 | 1 | nt | nt | nt | nt
O=C(Nc1ccccc1)C1=C[C@H](c2ccc(C(F)(F)F)cc2)C[C@H](OCc2ccc(CO)cc2)O1 | 8.6* | 26* | 8 | 0 | nt | nt | 7 | 3
O=C(COc1ccc(Cl)cc1)NNC(=O)c1ccc2c(=O)n3c(nc2c1)CCC3 | 3 | 81* | 5 | 0 | 101 | -1 | 2 | 1
CC(=O)CCc1c(C)c2cccc(C)c2[nH]c1=O | -5 | -17 | 0 | 1 | 102 | -2 | nt | nt
COc1ccc(C(=O)/C=C/c2ccccc2C(F)(F)F)cc1 | 6 | 20* | 2 | 0 | 100 | 4 | 2 | 0
COc1ccccc1C(=O)NC(=S)Nc1cccc2cc(O)ccc12 | 6 | 25* | 28 | 2 | 111 | 1 | 9 | 3
CCCCC(=O)Nc1ccc(C)c(S(=O)(=O)N2CCCCCC2)c1 | -2 | -14 | -2 | 0 | 100 | 1 | nt | nt
Cc1cc(C)c2c(CN3CCCC3)cc(=O)oc2c1 | -2 | -17 | 5 | 0 | nt | 0 | nt | nt
